{"source": "PubChem BioAssay AID887", "about": "(National Center for Advancing Translational Sciences (NCATS), 2007)", "note": "Where “and” joins values, the source holds several entries; their conditions need not be identical. Equal entries are not always repeated. Out of some 74,000 compounds screened, about 1,100 (1.5%) were called active. Not shown: some 5% with an inconclusive outcome. The list comes from a sample in which actives are over-represented; it also holds similar structures and randomly drawn compounds. Entries that show only a call come without a potency. A number with no mark means an inactive call. Calls follow the shape of the dose curve; as a rule, active = well fitted inhibition curve with a large enough effect; inconclusive = small, poorly fitted or top-dose-only effect; inactive = no such curve, though single readings can be large or run the other way. Potency is read from the fitted curve at half-maximal effect."}
{"target": "Polyunsaturated fatty acid lipoxygenase ALOX15 (Homo sapiens) (UniProt P16050)", "sequence (P16050 whole entry, looked up)": "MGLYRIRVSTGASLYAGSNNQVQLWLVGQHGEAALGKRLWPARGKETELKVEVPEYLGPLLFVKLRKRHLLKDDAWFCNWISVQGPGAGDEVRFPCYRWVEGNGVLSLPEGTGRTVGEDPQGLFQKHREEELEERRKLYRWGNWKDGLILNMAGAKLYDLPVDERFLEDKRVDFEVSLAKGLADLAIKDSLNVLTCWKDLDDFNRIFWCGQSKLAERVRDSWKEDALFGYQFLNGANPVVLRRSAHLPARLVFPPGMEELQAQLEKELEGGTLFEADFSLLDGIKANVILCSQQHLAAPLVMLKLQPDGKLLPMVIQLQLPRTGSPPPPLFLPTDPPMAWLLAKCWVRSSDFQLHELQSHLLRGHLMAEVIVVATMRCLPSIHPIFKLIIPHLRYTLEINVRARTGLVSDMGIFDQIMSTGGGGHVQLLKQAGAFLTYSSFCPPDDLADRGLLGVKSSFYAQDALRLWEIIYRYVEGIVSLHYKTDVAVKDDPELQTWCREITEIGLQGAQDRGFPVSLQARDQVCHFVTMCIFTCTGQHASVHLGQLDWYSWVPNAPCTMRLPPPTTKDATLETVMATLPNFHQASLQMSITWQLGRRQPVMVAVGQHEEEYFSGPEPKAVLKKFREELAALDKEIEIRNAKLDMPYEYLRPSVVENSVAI", "assay": "qHTS Assay for Inhibitors of 15-hLO (15-human lipoxygenase); also: nearly all actives have a fitted effect of over 55% in size", "details": "purified 15hLO-1, xylenol orange hydroperoxide absorbance; series mostly up to 57.1 µM", "excerpt": "Assay Overview: NIH Molecular Libraries Screening Centers Network [MLSCN] NIH Chemical Genomics Center [NCGC] MLSCN Grant: MH081283-01A1 PI Name: Holman, T.R., University of California, Santa Cruz Human lipoxygenase 15hLO-1 is a member of the closely related lipoxygenase family of enzymes which catalyze the site-specific oxidation of arachidonic acid to various hormone precursor molecules and as such is a candidate for drug development in a variety of disease areas, such as cancer and inflammation. Inhibition of 15hLO-1 activity was screened by utilizing arachidonic acid as a substrate. The extent of hydroperoxide product formation was measured by a secondary chromogenic reaction in which xylenol orange (XO, Sigma-Aldrich, cat. number 39,818-7) reacts with the ferric ions produced from the reaction between the hydroperoxide and ferrous ions. The Fe(III)-XO complex is characterized with red-shifted absorbance at 560 nm. A purified preparation of human 15hLO-1 was supplied by Professor Ted Holman, University of California, Santa Cruz.\nAssay Protocol: Buffer: 25 mM Hepes pH 7.5, 0.01% Triton X-100. Reagents/Controls: Buffer in columns 3 and 4 as negative control (no enzyme). Substrate solution: 50 uM arachidonic acid (Sigma-Aldrich, St. Louis, MO) final concentration dispensed throughout the plate. Enzyme: 40 nM 15hLO-1 final concentration in columns 1, 2, 5-48. Column 1 is neutral (100% activity). Column 2 contained pin-transferred titration of NDGA (nordihidroguaiaretic acid, Sigma-Aldrich, N 5023, top concentration 10 mM in DMSO, then 1:2 dilution in duplicate). (Dilution factor: 23 nL into 4 uL.) Chromogenic detection reagent (divalent iron/xylenol orange, Fe-XO): 200 uM xylenol orange plus 300 uM ferrous ammonium sulfate prepared freshly in 50 mM sulfuric acid. Assay Steps: Three uL of enzyme were dispensed to 1536-well Greiner black clear bottom plates. Compounds and controls (23 nL) were transferred via Kalypsys PinTool. The plates were incubated for 15 min at room temperature, and then 1 uL of substrate solution was added to start the reaction. After room temperature incubation for 6 minutes, 4 uL of Fe-XO solution was added to each well followed by a short spin (1000 rpm, 15 sec) and the plates were then incubated for 30 min. The absorbance at 405 and 573 nm were measured using ViewLux (Perkin-Elmer) High-throughput CCD imager and absorbance protocol settings. The 573-to-405 absorbance ratio was used to compute reaction progress."}
{"smiles": "CC(C)CCNc1nc(N2CCCC2)c2c(c1C#N)CCN(C)C2", "activity change, negative = inhibition": "inactive"}
{"smiles": "CCc1ccc2oc(-c3ccc(N)cc3)nc2c1", "activity change, negative = inhibition": "inactive"}
{"smiles": "COC1[C@H](OC(N)=O)C(O)[C@H](Oc2ccc3c(O)c(NC(=O)c4ccc(O)c(CC=C(C)C)c4)c(=O)oc3c2C)OC1(C)C", "note": "(stereo not given in full)", "activity change, negative = inhibition": "inactive"}
{"smiles": "C/C=C(/C)C(=O)OC1Cc2c(ccc3ccc(=O)oc23)OC1(C)C", "note": "(stereo not given)", "activity change, negative = inhibition": "inactive"}
{"smiles": "Nc1nc2nc(Cl)[nH]c2c(=O)[nH]1", "activity change, negative = inhibition": "inactive"}
{"smiles": "COC(=O)NC(c1ccccc1)[C@]1(C(C)=O)CCCC1=O", "note": "(stereo not given in full)", "activity change, negative = inhibition": "9.57% [at 11.4 µM]"}
{"smiles": "C=C(C)C1CC=C(C)C(O)C1", "note": "(stereo not given)", "activity change, negative = inhibition": "inactive"}
{"smiles": "CCOc1ccc2nc(N3CCCN(C(=O)Nc4ccccc4C)CC3)c(C#N)cc2c1", "activity change, negative = inhibition": "inactive"}
{"smiles": "CCOC(=O)[C@]1(C(/C=C/c2ccco2)NC(=O)OC)CCCC1=O", "note": "(stereo not given in full)", "activity change, negative = inhibition": "5.21% [at 11.4 µM]"}
{"smiles": "Cc1nnc(SCC(=O)N2CCc3ccccc32)n1-c1ccccc1", "activity change, negative = inhibition": "inactive"}
{"smiles": "CCC1(C)CC(=O)NC1=O", "note": "(stereo not given)", "activity change, negative = inhibition": "inactive"}
{"smiles": "c1cnn(-c2cc(N3CCOCC3)ncn2)c1", "activity change, negative = inhibition": "inactive"}
{"smiles": "CN1CC(=O)N=C1N", "activity change, negative = inhibition": "inactive"}
{"smiles": "CC1C(O)CC2C(C(=O)O)=CO[C@@H](O[C@H]3OC(CO)C(O)C(O)C3O)C21", "note": "(stereo not given in full)", "activity change, negative = inhibition": "inactive"}
{"smiles": "O=C(c1ccco1)N1CCC2(CC1)CCN(c1ncccn1)CC2", "activity change, negative = inhibition": "inactive"}
{"smiles": "Cc1cc(C)cc(C#CC2C=CC(Oc3ccc(C4CCCC4)cc3)C(CO)O2)c1", "note": "(stereo not given)", "activity change, negative = inhibition": "-14.1% [at 11.4 µM]"}
{"smiles": "CC(C)[C@H]1CC[C@@H](C)C[C@H]1O", "activity change, negative = inhibition": "inactive"}
{"smiles": "CCCCC(=O)Nc1ccc2c(c1)OCCO2", "activity change, negative = inhibition": "inactive"}
{"smiles": "Cc1ccnc(-n2sc3ccccc3c2=O)n1", "Potency": "20 µM (active)"}
{"smiles": "CC(C)NC(=O)N1CCC2(CC1)CCN(C(=O)c1cccn1C)CC2", "activity change, negative = inhibition": "inactive"}
{"smiles": "CN1CCN(c2ccc(NC(=O)COc3ccc(Cl)cc3Cl)cc2)CC1", "activity change, negative = inhibition": "inactive"}
{"smiles": "CCOC(=O)N/N=C1/C[C@@H](O)[C@@H](O)[C@@H]2[C@@H]3C(=O)N(CC)C(=O)[C@H]3CC[C@H]12", "activity change, negative = inhibition": "0.206% [at 11.4 µM]"}
{"smiles": "Cc1ccc2oc(=O)ccc2c1", "activity change, negative = inhibition": "inactive"}
{"smiles": "CN(C)CCc1c[nH]c2ccc(Cn3cncn3)cc12", "activity change, negative = inhibition": "inactive"}
{"smiles": "Oc1ccc(-c2csc(Nc3cccnc3)n2)cc1", "activity change, negative = inhibition": "inactive"}
{"smiles": "Nc1nc2[nH]c(=O)c(=O)[nH]c2c(=O)[nH]1", "activity change, negative = inhibition": "inactive"}
{"smiles": "COc1c2c(cc3occ(-c4ccc5c(c4)OCO5)c(=O)c13)OC(C)(C)C=C2", "activity change, negative = inhibition": "inactive"}
{"smiles": "CC(C)CO/N=C1/C[C@@H](O)[C@@H](O)[C@@H]2[C@@H]3C(=O)N(C[C@@H]4CCCO4)C(=O)[C@H]3CC[C@@H]12", "activity change, negative = inhibition": "9.84% [at 11.4 µM]"}
{"smiles": "CC(=O)N1CCC2(CC1)CCN(c1ccncc1)CC2", "activity change, negative = inhibition": "inactive"}
{"smiles": "COc1ccc2[nH]c(=O)c(CN(Cc3nnnn3CCc3ccccc3)CC3CCCO3)cc2c1", "note": "(stereo not given)", "Potency": "1.26 µM (active)"}
{"smiles": "CC(C)c1ccc2c(c1)c(SC(C)(C)C)c(CC(C)(C)C(=O)O)n2Cc1ccc(Cl)cc1", "Potency": "12.6 µM (active)"}
{"smiles": "CC(=O)N1CCN(c2ccc(NCc3ccc(C(C)C)cc3)cc2)CC1", "Potency": "12.6 µM (active)"}
{"smiles": "COC(=O)Nc1c(C)n(C)n(-c2ccccc2)c1=O", "activity change, negative = inhibition": "inactive"}
{"smiles": "C=CC(=O)c1ccc2ccccc2c1", "Potency": "12.6 µM (active)"}
{"smiles": "CC1CCCCN1CCCNC(=O)c1ccc(-n2c(=O)c(=O)[nH]c3ccccc32)cc1", "note": "(stereo not given)", "activity change, negative = inhibition": "inactive"}
{"smiles": "C=C1C([C@@]2(C)C(OC(C)=O)CC(=O)O[C@@](C)(COC(C)=O)C2CC(=O)OC)C(OC=O)C(OC(=O)C(O)C(C)CC)[C@]2(C)C(c3ccoc3)CC(=O)C12O", "note": "(stereo not given in full)", "activity change, negative = inhibition": "inactive"}
{"smiles": "CCCNC(=O)OC[C@@H]1O[C@H](c2ccccc2)C=C[C@@H]1Oc1ccc(OC)cc1", "activity change, negative = inhibition": "6.55% [at 11.4 µM]"}
{"smiles": "CN1CCCC1CCO[C@@](C)(c1ccccc1)c1ccc(Cl)cc1", "note": "(stereo not given in full)", "activity change, negative = inhibition": "inactive"}
{"smiles": "Cc1ccc(C(C(=O)NC2CCCCC2)N(C(=O)c2csnn2)C2CC2)o1", "note": "(stereo not given)", "activity change, negative = inhibition": "inactive"}
{"smiles": "NC1(C(=O)OCc2ccccc2)CCCC1", "activity change, negative = inhibition": "-11.8% [at 11.4 µM]"}
{"smiles": "CCCCc1nc2ccccc2c(=O)n1NC(=O)c1c(O)c2cccc3c2n(c1=O)CC3", "activity change, negative = inhibition": "inactive"}
{"smiles": "Cc1ccnc(N2CCC(C(=O)NC3CCCCCC3)CC2)n1", "activity change, negative = inhibition": "inactive"}
{"smiles": "COc1ccc(COC(=O)N/N=C2/C[C@@H](O)[C@@H](O)[C@@H]3[C@@H]4C(=O)N([C@@H](C)c5ccccc5)C(=O)[C@H]4CC[C@@H]23)cc1", "activity change, negative = inhibition": "7.99% [at 11.4 µM]"}
{"smiles": "Oc1c(Cl)cc(Cl)c(Cl)c1Cc1c(O)c(Cl)cc(Cl)c1Cl", "Potency": "5.01 µM (active)"}
{"smiles": "O=C(O)C(O)[C@@](O)(Cc1ccc(O)cc1)C(=O)O", "note": "(stereo not given in full)", "activity change, negative = inhibition": "inactive"}
{"smiles": "CO[C@@H]1COC(=O)C/C=C\\[C@H](C)[C@@H](NS(=O)(=O)c2ccc(C)cc2)COC(=O)C/C=C\\[C@@H]1C", "activity change, negative = inhibition": "7.8% [at 11.4 µM] and 8.79% [at 11.4 µM]"}
{"smiles": "O=C1NS(=O)(=O)c2ccccc21", "activity change, negative = inhibition": "inactive"}
{"smiles": "COc1ccc(/C=C/C(=O)c2ccc(OC)cc2O)cc1", "activity change, negative = inhibition": "-1.36% [at 11.4 µM]"}
{"smiles": "Cn1c(=O)n2n(c1=O)[C@H]1[C@H](O)[C@H]3O[C@H]3C(=O)[C@H]1CC2", "activity change, negative = inhibition": "-1.89% [at 11.4 µM]"}
{"smiles": "Cc1c(NC(=O)c2cccnc2)c(=O)n(-c2ccccc2)n1C", "activity change, negative = inhibition": "inactive"}
{"smiles": "CC[C@@H]1Cc2cc(O)ccc2C2=C1c1ccc(O)cc1C[C@H]2CC", "Potency": "10 µM (active)"}
{"smiles": "CCOC(=O)CSC1=C(C#N)C(c2ccco2)C(C(=O)OCc2ccccc2)=C(C)N1", "note": "(stereo not given)", "activity change, negative = inhibition": "inactive"}
{"smiles": "COc1ccc(/C=C/NC(=O)Cc2ccc(OC)c(OC)c2)cc1", "activity change, negative = inhibition": "4.24% [at 11.4 µM] and -3.82% [at 11.4 µM]"}
{"smiles": "CCCCn1c(SCC(=O)NCC2CCCO2)nc2ccc(N3CCOCC3)cc2c1=O", "note": "(stereo not given)", "Potency": "12.6 µM (active)"}
{"smiles": "C/C(CCN1CCc2nc(-c3ccccc3)c(-c3ccccc3)cc2C1)=N\\O[C@@H](C)c1cn([C@@H]2COC[C@@H]2O)nn1", "activity change, negative = inhibition": "0.588% [at 11.4 µM]"}
